# Test results: PubChem BioAssay (NCI)
# Compounds without any hit were thinned out: in the full panel of roughly 79,000, 15% have a hit. A number with no mark means an inactive call. Active and inactive are the calls of the source. Cut-off read from the data, not from the text of the source: active = growth inhibition above about 70%; inactive = the rest.
# Columns and labels:
# [1] = NCI Yeast Anticancer Drug Screen. Data for the rad52 strain (AID 147);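 note: 0% = growth of vehicle-treated control cultures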; settings: S. cerevisiae rad52 mutant growth inhibition, stronger effect = higher value
# Summary of the method: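 DNA repair-defective yeast; compound exposure; growth scored against vehicle controls.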
# [2] = NCI Yeast Anticancer Drug Screen. Data for the rad50EPP+ strain (AID 151);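 note: 0% = growth of vehicle-treated control cultures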; settings: S. cerevisiae rad50 mutant strain, stronger effect = higher value
# Summary of the method: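 rad50EPP+ yeast treated with test compounds. Readout: growth vs vehicle control.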
# [3] = NCI Yeast Anticancer Drug Screen. Data for the mgt1 strain (AID 153); settings: S. cerevisiae mgt1 mutant growth inhibition, stronger effect = higher value
# Summary of the method: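 Growth inhibition relative to vehicle controls was scored for the mgt1 yeast strain after compound exposure.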
# [4] = NCI Yeast Anticancer Drug Screen. Data for the rad50 strain (AID 155);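 note: 0% = growth of vehicle-only cultures of the same strain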; settings: S. cerevisiae rad50 strain growth inhibition, stronger effect = higher value
# Summary of the method: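 Readout: growth inhibition relative to vehicle-treated cultures. Compound exposure was carried out in a genetically defined yeast strain deficient in DNA damage repair.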
# [5] = NCI Yeast Anticancer Drug Screen. Data for the mec2-1 strain (AID 157); settings: S. cerevisiae mec2-1 strain, stronger effect = higher value
# Summary of the method: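 Growth inhibition is read against vehicle-treated controls after compound exposure of the mec2-1 yeast strain, which is defective in DNA damage repair or cell cycle control.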
# [6] = NCI Yeast Anticancer Drug Screen. Data for the rad14 strain (AID 159);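 note: 0% = growth of vehicle-treated control cultures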; settings: S. cerevisiae rad14 strain growth inhibition, stronger effect = higher value
# Summary of the method: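 Growth inhibition vs vehicle controls; genetically altered yeast strain (DNA damage repair defect) treated with test compounds.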
# [7] = NCI Yeast Anticancer Drug Screen. Data for the sgs1 mgt1 strain (AID 161);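 note: 0% = growth of cultures given vehicle only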; settings: S. cerevisiae sgs1 mgt1 strain, stronger effect = higher value
# Summary of the method: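 Compounds are added to genetically altered yeast, and growth is compared with cultures given vehicle alone to give percent inhibition.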
# [8] = NCI Yeast Anticancer Drug Screen. Data for the CLN2oe strain (AID 163);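 note: 0% = growth of vehicle-only control cultures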; settings: S. cerevisiae CLN2oe strain, stronger effect = higher value
# Summary of the method: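 Compound-treated yeast; growth vs vehicle ctrl = % inhibition. Genetically altered strain (cell-cycle control).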
# [9] = NCI Yeast Anticancer Drug Screen. Data for the cln2 rad14 strain (AID 165);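 note: 0% = growth equal to vehicle treated cultures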; settings: S. cerevisiae cln2 rad14 strain, stronger effect = higher value
# Summary of the method: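 Growth inhibition, relative to vehicle-treated controls, is the read-out. The test organism is a yeast strain with defined genetic alterations, cln2 rad14.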
# [10] = NCI Yeast Anticancer Drug Screen. Data for the bub3 strain (AID 167); settings: S. cerevisiae bub3 mutant strain, stronger effect = higher value
# Summary of the method: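 Readout: yeast growth inhibition, expressed relative to vehicle-only wells. The test organism is a mutant strain from a panel with lesions in DNA repair or checkpoint genes.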
# [11] = NCI Yeast Anticancer Drug Screen. Data for the wt2 strain (AID 169);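 note: 0% = growth of vehicle-treated yeast cultures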; settings: S. cerevisiae wt2 strain growth inhibition, stronger effect = higher value
# Summary of the method: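 Compound exposure of yeast; growth compared with vehicle controls; inhibition reported.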
# [12] = NCI Yeast Anticancer Drug Screen. Data for the mlh1 strain (AID 171);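 note: 0% = growth of vehicle-treated control cultures of the same strain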; settings: S. cerevisiae mlh1 strain growth inhibition, stronger effect = higher value
# Summary of the method: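 Compounds are applied to a genetically altered yeast strain, and its growth is compared with that of vehicle-treated cultures to give percent inhibition.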
# [13] = NCI Yeast Anticancer Drug Screen. Data for the sgs1 strain (AID 173);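 note: 0% = growth of vehicle-only control cultures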; settings: S. cerevisiae sgs1 mutant, stronger effect = higher value
# Summary of the method: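 Compounds applied to genetically altered yeast; growth compared with vehicle-treated cultures to give % inhibition.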
# [14] = NCI Yeast Anticancer Drug Screen. Data for the mlh1 rad18 strain (AID 175); settings: S. cerevisiae mlh1 rad18 strain growth inhibition, stronger effect = higher value
# Summary of the method: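 Cells of a genetically altered yeast strain, deficient in DNA damage repair, were treated with compound. Their growth was then compared with that of vehicle-treated cultures to give inhibition.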
# [15] = NCI Yeast Anticancer Drug Screen. Data for the rad18 strain (AID 177); settings: S. cerevisiae rad18 mutant growth inhibition, stronger effect = higher value
# Summary of the method: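 Compounds are applied to a repair-deficient yeast strain, and growth is compared with that of vehicle-treated cultures to give percent inhibition.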
# [16] = NCI Yeast Anticancer Drug Screen. Data for the wt1 strain (AID 149);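 note: 0% = growth of vehicle-treated wt1 cultures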; settings: S. cerevisiae wt1 strain (SPY 50644) growth inhibition, stronger effect = higher value
# Summary of the method: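 Growth inhibition read against vehicle controls after compound exposure of the wt1 yeast strain.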
# [17] = at 5.0 µM (retest, dose inferred, filed as 0.5)
# [18] = at 50.0 µM (retest, dose inferred, filed as 5.0)
smiles,measurement,setting,value
Oc1ccc(SCc2ccc(NCc3ccccc3)cc2)cc1,growth inhibition,[1]; at 1.2 µM,-4%
same,growth inhibition,[1]; at 3.7 µM,-27%
same,growth inhibition,[1]; at 11.0 µM,-26%
same,growth inhibition,[1]; at 33.0 µM,19%
same,growth inhibition,[1]; at 100.0 µM,89% (active)
same,growth inhibition,[2]; at 1.2 µM,-10%
same,growth inhibition,[2]; at 3.7 µM,-22%
same,growth inhibition,[2]; at 11.0 µM,-17%
same,growth inhibition,[2]; at 33.0 µM,0%
same,growth inhibition,[2]; at 100.0 µM,6%
same,growth inhibition,[3]; at 1.2 µM,-4%
same,growth inhibition,[3]; at 3.7 µM,7%
same,growth inhibition,[3]; at 11.0 µM,22%
same,growth inhibition,[3]; at 33.0 µM,47%
same,growth inhibition,[3]; at 100.0 µM,87% (active)
same,growth inhibition,[4]; at 1.2 µM,0%
same,growth inhibition,[4]; at 3.7 µM,-13%
same,growth inhibition,[4]; [17],22%
same,growth inhibition,[4]; at 11.0 µM,-11%
same,growth inhibition,[4]; at 33.0 µM,23%
same,growth inhibition,[4]; [18],94% (active)
same,growth inhibition,[4]; at 50.0 µM,66.8%
same,growth inhibition,[4]; at 100.0 µM,87% (active)
same,growth inhibition,[5]; at 1.2 µM,-7%
same,growth inhibition,[5]; at 3.7 µM,1%
same,growth inhibition,[5]; [17],12%
same,growth inhibition,[5]; at 11.0 µM,-13%
same,growth inhibition,[5]; at 33.0 µM,20%
same,growth inhibition,[5]; [18],55%
same,growth inhibition,[5]; at 50.0 µM,87.1% (active)
same,growth inhibition,[5]; at 100.0 µM,89% (active)
same,growth inhibition,[6]; at 1.2 µM,-30%
same,growth inhibition,[6]; at 3.7 µM,-44%
same,growth inhibition,[6]; at 11.0 µM,-31%
same,growth inhibition,[6]; at 33.0 µM,29%
same,growth inhibition,[6]; at 100.0 µM,89% (active)
same,growth inhibition,[7]; [17],42%
same,growth inhibition,[7]; [18],63%
same,growth inhibition,[7]; at 50.0 µM,77.7% (active)
same,growth inhibition,[8]; at 1.2 µM,12%
same,growth inhibition,[8]; at 3.7 µM,13%
same,growth inhibition,[8]; at 11.0 µM,13%
same,growth inhibition,[8]; at 33.0 µM,40%
same,growth inhibition,[8]; at 100.0 µM,90% (active)
same,growth inhibition,[9]; [17],38%
same,growth inhibition,[9]; [18],56%
same,growth inhibition,[9]; at 50.0 µM,49.4%
same,growth inhibition,[10]; at 1.2 µM,20%
same,growth inhibition,[10]; at 3.7 µM,14%
same,growth inhibition,[10]; [17],53%
same,growth inhibition,[10]; at 11.0 µM,11%
same,growth inhibition,[10]; at 33.0 µM,60%
same,growth inhibition,[10]; [18],50%
same,growth inhibition,[10]; at 50.0 µM,87.3% (active)
same,growth inhibition,[10]; at 100.0 µM,90% (active)
same,growth inhibition,[11]; at 1.2 µM,-16%
same,growth inhibition,[11]; at 3.7 µM,-46%
same,growth inhibition,[11]; at 11.0 µM,-33%
same,growth inhibition,[11]; at 33.0 µM,9%
same,growth inhibition,[11]; at 100.0 µM,91% (active)
same,growth inhibition,[12]; at 1.2 µM,-8%
same,growth inhibition,[12]; at 3.7 µM,-25%
same,growth inhibition,[12]; at 11.0 µM,-14%
same,growth inhibition,[12]; at 33.0 µM,18%
same,growth inhibition,[12]; at 100.0 µM,86% (active)
same,growth inhibition,[13]; at 1.2 µM,-33%
same,growth inhibition,[13]; at 3.7 µM,-63%
same,growth inhibition,[13]; at 11.0 µM,-41%
same,growth inhibition,[13]; at 33.0 µM,26%
same,growth inhibition,[13]; at 100.0 µM,87% (active)
same,growth inhibition,[14]; [17],19%
same,growth inhibition,[14]; [18],75% (active)
same,growth inhibition,[14]; at 50.0 µM,79.8% (active)
same,growth inhibition,[15]; at 1.2 µM,22%
same,growth inhibition,[15]; at 3.7 µM,7%
same,growth inhibition,[15]; at 11.0 µM,12%
same,growth inhibition,[15]; at 33.0 µM,32%
same,growth inhibition,[15]; at 100.0 µM,91% (active)
CCn1c(O)c(C=Nc2ccccc2)s/c1=N/Nc1nc(-c2ccccc2)cs1,growth inhibition,[1]; at 1.2 µM,12%
same,growth inhibition,[1]; at 3.7 µM,5%
same,growth inhibition,[1]; at 11.0 µM,10%
same,growth inhibition,[1]; at 33.0 µM,4%
same,growth inhibition,[1]; at 100.0 µM,20%
same,growth inhibition,[16]; at 1.2 µM,-87%
same,growth inhibition,[16]; at 3.7 µM,-1%
same,growth inhibition,[16]; at 11.0 µM,0%
same,growth inhibition,[16]; at 33.0 µM,0%
same,growth inhibition,[16]; at 100.0 µM,-3%
same,growth inhibition,[3]; at 1.2 µM,0%
same,growth inhibition,[3]; at 3.7 µM,10%
same,growth inhibition,[3]; at 11.0 µM,18%
same,growth inhibition,[3]; at 33.0 µM,21%
same,growth inhibition,[3]; at 100.0 µM,24%
same,growth inhibition,[4]; at 1.2 µM,-2%
same,growth inhibition,[4]; at 3.7 µM,6%
same,growth inhibition,[4]; [17],-12%
same,growth inhibition,[4]; at 11.0 µM,14%
same,growth inhibition,[4]; at 33.0 µM,15%
same,growth inhibition,[4]; [18],12%
same,growth inhibition,[4]; at 50.0 µM,41.7%
same,growth inhibition,[4]; at 100.0 µM,11%
same,growth inhibition,[5]; at 1.2 µM,-6%
same,growth inhibition,[5]; at 3.7 µM,-1%
same,growth inhibition,[5]; [17],-25%
same,growth inhibition,[5]; at 11.0 µM,-1%
same,growth inhibition,[5]; at 33.0 µM,-1%
same,growth inhibition,[5]; [18],11%
same,growth inhibition,[5]; at 50.0 µM,23.8%
same,growth inhibition,[5]; at 100.0 µM,2%
same,growth inhibition,[6]; at 1.2 µM,0%
same,growth inhibition,[6]; at 3.7 µM,6%
same,growth inhibition,[6]; at 11.0 µM,9%
same,growth inhibition,[6]; at 33.0 µM,7%
same,growth inhibition,[6]; at 100.0 µM,1%
same,growth inhibition,[7]; [17],-7%
same,growth inhibition,[7]; [18],27%
same,growth inhibition,[7]; at 50.0 µM,43.5%
same,growth inhibition,[8]; at 1.2 µM,-6%
same,growth inhibition,[8]; at 3.7 µM,-11%
same,growth inhibition,[8]; at 11.0 µM,-7%
same,growth inhibition,[8]; at 33.0 µM,-9%
same,growth inhibition,[8]; at 100.0 µM,17%
same,growth inhibition,[9]; [17],-1%
same,growth inhibition,[9]; [18],15%
same,growth inhibition,[9]; at 50.0 µM,25.3%
same,growth inhibition,[10]; at 1.2 µM,-5%
same,growth inhibition,[10]; at 3.7 µM,-3%
same,growth inhibition,[10]; [17],-14%
same,growth inhibition,[10]; at 11.0 µM,-4%
same,growth inhibition,[10]; at 33.0 µM,12%
same,growth inhibition,[10]; [18],74% (active)
same,growth inhibition,[10]; at 50.0 µM,75.5% (active)
same,growth inhibition,[10]; at 100.0 µM,50%
same,growth inhibition,[11]; at 1.2 µM,-3%
same,growth inhibition,[11]; at 3.7 µM,-2%
same,growth inhibition,[11]; at 11.0 µM,-1%
same,growth inhibition,[11]; at 33.0 µM,2%
same,growth inhibition,[11]; at 100.0 µM,11%
same,growth inhibition,[13]; at 1.2 µM,-10%
same,growth inhibition,[13]; at 3.7 µM,7%
same,growth inhibition,[13]; at 11.0 µM,13%
same,growth inhibition,[13]; at 33.0 µM,22%
same,growth inhibition,[13]; at 100.0 µM,36%
same,growth inhibition,[14]; [17],-10%
same,growth inhibition,[14]; [18],25%
same,growth inhibition,[14]; at 50.0 µM,61.8%
same,growth inhibition,[15]; at 1.2 µM,-3%
same,growth inhibition,[15]; at 3.7 µM,-3%
same,growth inhibition,[15]; at 11.0 µM,-5%
same,growth inhibition,[15]; at 33.0 µM,9%
same,growth inhibition,[15]; at 100.0 µM,-12%
